Experiment [1] deals with Peroxisome proliferator-activated receptor delta (Homo sapiens) (UniProt Q03181). As to the kind of experiment: qHTS assay to identify small molecule agonists of the peroxisome proliferator-activated receptor delta (PPARd) signaling pathway (AID 743212; calls by dose curve). The gist of the method:
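Tox21 library screened in GeneBLAzer PPARd UAS-bla HEK293H cells. After compound treatment at 37 C, a FRET-based beta-lactamase substrate was applied for 2 h and fluorescence recorded.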
(In general: Quantitative high-throughput screening tests each substance at several concentrations.)

Experiment [2] in a line: qHTS assay to identify small molecule antagonists of the peroxisome proliferator-activated receptor delta (PPARd) signaling pathway - cell viability counter screen (AID 743213). Note: nearly all actives have a fitted effect of over 50% in size. Note: potency is the fitted concentration of half-maximal effect. The gist of the method: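 PPARd-bla HEK293H cells were treated with compounds plus agonist L165041 (300 nM final) for 17 h at 37 C. Viability was then read in the same wells by CellTiter-Glo luminescence after 30 min at room temperature.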

Experiment [3] has as its target Peroxisome proliferator-activated receptor delta (Homo sapiens) (UniProt Q03181). As to the kind of experiment: qHTS assay to identify small molecule antagonists of the peroxisome proliferator-activated receptor delta (PPARd) signaling pathway (AID 743215; active = well fitted inhibition curve with a large enough effect in the signal ratio in the repeat runs, not every such curve was filed as active; the % refers to the signal ratio;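 note: cells stimulated with agonist L165041 at 300 nM final during compound exposure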; note: potency is the fitted concentration of half-maximal effect). The gist of the method: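 Screen format: qHTS, antagonist mode. HEK293H PPARd-bla cells received compound and 300 nM L165041 (final), 17 h, 37 C. Beta-lactamase detected via FRET substrate fluorescence, 2 h, room temperature.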

The nature of experiment [4]: qHTS assay to identify small molecule antagonists of the farnesoid-X-receptor (FXR) signaling pathway - cell viability counter screen (AID 743221; active = well fitted cell-killing curve with a large enough effect in the repeat runs, not every such curve was filed as active; note: nearly all actives have a fitted effect of over 50% in size; note: potency is the fitted concentration of half-maximal effect). The gist of the method: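 HEK 293T FXR-bla cells, 5 h pre-incubation; compound + CDCA 50 uM final, 16 h, 37 C; beta-lactamase FRET read first, then CellTiter-Glo luminescence, 30 min RT.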
Experiment [5] addresses Vitamin D3 receptor (Homo sapiens) (UniProt P11473). Kind of experiment: qHTS assay to identify small molecule agonists of the vitamin D receptor (VDR) signaling pathway (AID 743222; calls by dose curve). The gist of the method: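 Using LiveBLAzer B/G FRET detection, agonism was scored in VDR-bla cells exposed overnight (16 h, 37C) to DMSO-dissolved compounds; substrate incubation was 2 h at room temperature.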

Experiment [6] shares this target. As to the kind of experiment: qHTS assay to identify small molecule antagonists of the vitamin D receptor (VDR) signaling pathway (AID 743223; active = well fitted inhibition curve with a large enough effect in the signal ratio in the repeat runs, not every such curve was filed as active; the % refers to the signal ratio; note: potency is the fitted concentration of half-maximal effect). The gist of the method:
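Beta-lactamase reporter read-out: FRET substrate fluorescence after 2 h at room temperature, following 16 h exposure of VDR-bla cells to test compound plus 3 nM (final) 1alpha,25-dihydroxyvitamin D3 agonist at 37C.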

Experiment [7] in a line: qHTS assay to identify small molecule agonists of the vitamin D receptor (VDR) signaling pathway - cell viability counter screen (AID 743224). Note: nearly all actives have a fitted effect of over 50% in size. Note: potency is the fitted concentration of half-maximal effect. The gist of the method:
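Counter screen for cytotoxicity: VDR-bla cells at 2,000 cells/well, 16 h compound exposure, then CellTiter-Glo luminescence after the beta-lactamase measurement.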

The nature of experiment [8]: qHTS assay to identify small molecule antagonists of the vitamin D receptor (VDR) signaling pathway - cell viability counter screen (AID 743225). Note: nearly all actives have a fitted effect of over 50% in size. Note: potency is the fitted concentration of half-maximal effect. The gist of the method:
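Viability counter screen run in the same wells as the beta-lactamase reporter assay: HEK 293T VDR-UAS-bla cells, 16 h compound exposure at 37C with 3 nM (final) 1-alpha,25-dihydroxyvitamin D3. CellTiter-Glo luminescence, 30 min, room temperature.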

A short description of experiment [9]: qHTS assay to identify small molecule agonists of the NFkB signaling pathway - cell viability counter screen (AID 1159515; calls by dose curve; note: nearly all actives have a fitted effect of over 55% in size; note: potency is the fitted concentration of half-maximal effect). The gist of the method: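 Counter screen run alongside the NFkB-bla agonist assay: ME-180 reporter cells exposed to compounds for 5 hr, then lysed with CellTiter-Glo in the same wells. Luminescence, read after 30 min, reflects viable cells.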

A short description of experiment [10]: qHTS assay to identify small molecule agonists of the endoplasmic reticulum stress response signaling pathway - cell viability counter screen (AID 1159517; calls by dose curve; note: nearly all actives have a fitted effect of over 50% in size; note: potency is the fitted concentration of half-maximal effect). The gist of the method:
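In parallel with the ESRE reporter read, cytotoxicity was scored by CellTiter-Glo luminescence (30 min, room temperature) on HeLa ESRE-bla cells dosed for 5 hr.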

The nature of experiment [11]: qHTS assay to identify small molecule antagonists of the retinoid-related orphan receptor gamma (ROR-gamma) signaling pathway - cell viability counter screen (AID 1159520). Note: nearly all actives have a fitted effect of over 50% in size. Note: potency is the fitted concentration of half-maximal effect. The gist of the method:
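Tet-on ROR gamma CHO cells were given compounds for 2 hr, then doxycycline hyclate at 1 uM final, and incubated 16 hr at 37 C. Viability was measured as ATP content by CellTiter-Glo luminescence.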

In experiment [12] the target is Nuclear receptor ROR-gamma (Homo sapiens) (UniProt P51449). As to the kind of experiment: qHTS assay to identify small molecule antagonists of the retinoid-related orphan receptor gamma (ROR-gamma) signaling pathway (AID 1159521; note: nearly all actives have a fitted effect of over 50% in size; note: potency is the fitted concentration of half-maximal effect). The gist of the method:
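Luminescence readout (ONE-Glo, 30 min RT) after 16 h doxycycline induction; loss of signal scored as antagonism. CHO cells with TET-inducible RORγ and RORE-LUC reporter; compounds added 2 h before 1 uM final doxycycline.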

Experiment [13] can be described thus: qHTS assay to identify small molecule agonists of the AP-1 signaling pathway - cell viability counter screen (AID 1159525; calls by dose curve; note: nearly all actives have a fitted effect of over 55% in size; note: potency is the fitted concentration of half-maximal effect). The gist of the method:
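Same-well cytotoxicity counter screen of the Tox21 10K library in ME-180 cells. The readout is ATP-dependent luminescence after 5 h compound treatment. Data are normalised to DMSO and tetra n-octyl ammonium bromide controls.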

A short description of experiment [14]: qHTS assay to identify small molecule agonists of the RXR signaling pathway - cell viability counter screen (AID 1159529). Note: nearly all actives have a fitted effect of over 50% in size. Note: potency is the fitted concentration of half-maximal effect. The gist of the method: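 Luminescence from CellTiter-Glo (30 min, RT) measured viability in the same wells as the beta-lactamase reporter readout. Cells: GeneBLAzer RXR-alpha HEK 293T, 2% charcoal-stripped FBS. Compound exposure 16 hr, 37 C.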

Experiment [15] can be described thus: qHTS assay to identify small molecule agonists of the farnesoid-X-receptor (FXR) signaling pathway - cell viability counter screen (AID 743218). Note: nearly all actives have a fitted effect of over 45% in size. Note: potency is the fitted concentration of half-maximal effect. The gist of the method: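 Same-well cytotoxicity check on FXR-UAS-bla HEK 293T cells: 5 h attachment, 16 h compound at 37 C, CellTiter-Glo luminescence read at room temperature after 30 min.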
Experiment [16] can be described thus: qHTS assay to identify small molecule agonists of the endoplasmic reticulum stress response signaling pathway (AID 1159516; active = well fitted activation curve with a large enough effect in the signal ratio in the repeat runs, not every such curve was filed as active; the % refers to the signal ratio). The gist of the method: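 For this screen, HeLa cells stably carrying beta-lactamase under the ER stress response element received test compounds, positive controls or DMSO for 5 hr at 37 C; B/G FRET substrate was then added and dual-wavelength emission recorded.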

Experiment [17] can be described thus: qHTS assay to identify small molecule agonists of the AP-1 signaling pathway (AID 1159526; calls by dose curve).
Experiment [18] concerns the target Retinoic acid receptor RXR-alpha (Homo sapiens) (UniProt P19793). As to the kind of experiment: qHTS assay to identify small molecule agonists of the RXR signaling pathway (AID 1159527; calls by dose curve; note: nearly all actives have a fitted effect of over 35% in size). The gist of the method:
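Agonist mode; 9-cis retinoic acid positive control. HEK 293T UAS-bla reporter cells, 2% charcoal-stripped FBS, 16 hr compound exposure at 37 C/5% CO2. LiveBLAzer B/G FRET substrate 2 hr RT; ex 405, em 460/530 nm.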

Experiment [19] has as its target Bile acid receptor (Homo sapiens) (UniProt Q96RI1). As to the kind of experiment: qHTS assay to identify small molecule agonists of the farnesoid-X-receptor (FXR) signaling pathway (AID 743220; active = well fitted activation curve with a large enough effect in the signal ratio in the repeat runs, not every such curve was filed as active; the % refers to the signal ratio). The gist of the method:
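FXR-UAS-bla HEK 293T cells carrying a UAS-driven beta-lactamase reporter were plated for 5 h at 37C/5% CO2, then exposed to DMSO-dissolved Tox21 10K compounds for 16 h at 37C. A LiveBLAzer B/G FRET substrate was loaded for 2 h at room temperature before fluorescence reading.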

Experiment [20] shares this target. As to the kind of experiment: qHTS assay to identify small molecule antagonists of the farnesoid-X-receptor (FXR) signaling pathway (AID 743217; active = well fitted inhibition curve with a large enough effect in the signal ratio in the repeat runs, not every such curve was filed as active; the % refers to the signal ratio). The gist of the method: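 Quantitative HTS, beta-lactamase reporter format: FXR-UAS-bla HEK 293T cells co-treated 16 h at 37 °C with compounds and 50 uM final chenodeoxycholic acid, then read by B/G FRET fluorescence.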

Several values for one entry are separate records, joined by “and”; a condition that tells them apart may be missing. Equal values may be shown once. Inconclusive results are not listed. Some structures have more than one record in an assay (separate samples or runs), and their calls can disagree. Activity calls are given as the source filed them. Unless noted, calls come from the whole dose curve; as a rule, active = well fitted curve in the direction sought with a large enough effect in the repeat runs; inconclusive = weak or mixed curves; inactive = no such curve, though single readings can be large; an effect the other way counts as inactive or inconclusive.

Sequence of Vitamin D3 receptor (Homo sapiens) (P11473 whole entry, looked up): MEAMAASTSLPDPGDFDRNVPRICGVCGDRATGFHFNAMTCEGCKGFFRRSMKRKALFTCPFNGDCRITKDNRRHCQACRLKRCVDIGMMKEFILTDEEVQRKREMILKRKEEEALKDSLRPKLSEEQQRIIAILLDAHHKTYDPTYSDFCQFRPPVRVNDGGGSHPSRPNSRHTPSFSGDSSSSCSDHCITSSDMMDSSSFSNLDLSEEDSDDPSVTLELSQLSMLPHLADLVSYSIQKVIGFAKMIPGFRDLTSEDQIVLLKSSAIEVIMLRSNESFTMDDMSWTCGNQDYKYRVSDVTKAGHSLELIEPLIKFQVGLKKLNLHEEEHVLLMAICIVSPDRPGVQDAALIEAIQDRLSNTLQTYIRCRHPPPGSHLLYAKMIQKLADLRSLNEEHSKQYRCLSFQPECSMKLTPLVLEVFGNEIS
Sequence of Bile acid receptor (Homo sapiens) (Q96RI1 whole entry, looked up): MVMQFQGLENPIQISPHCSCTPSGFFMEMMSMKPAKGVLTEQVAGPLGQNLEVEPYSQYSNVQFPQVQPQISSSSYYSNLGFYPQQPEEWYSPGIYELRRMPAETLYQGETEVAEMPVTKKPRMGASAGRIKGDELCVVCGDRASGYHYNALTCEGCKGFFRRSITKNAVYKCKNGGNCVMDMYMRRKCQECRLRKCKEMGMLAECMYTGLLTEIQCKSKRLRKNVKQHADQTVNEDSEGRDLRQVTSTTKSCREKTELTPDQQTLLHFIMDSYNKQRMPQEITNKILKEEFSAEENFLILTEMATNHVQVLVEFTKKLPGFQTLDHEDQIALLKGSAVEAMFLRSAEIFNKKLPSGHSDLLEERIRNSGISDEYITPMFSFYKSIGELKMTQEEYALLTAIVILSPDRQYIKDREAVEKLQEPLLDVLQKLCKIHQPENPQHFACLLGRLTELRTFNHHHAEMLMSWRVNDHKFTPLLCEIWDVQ
Sequence of Peroxisome proliferator-activated receptor delta (Homo sapiens) (Q03181 whole entry, looked up): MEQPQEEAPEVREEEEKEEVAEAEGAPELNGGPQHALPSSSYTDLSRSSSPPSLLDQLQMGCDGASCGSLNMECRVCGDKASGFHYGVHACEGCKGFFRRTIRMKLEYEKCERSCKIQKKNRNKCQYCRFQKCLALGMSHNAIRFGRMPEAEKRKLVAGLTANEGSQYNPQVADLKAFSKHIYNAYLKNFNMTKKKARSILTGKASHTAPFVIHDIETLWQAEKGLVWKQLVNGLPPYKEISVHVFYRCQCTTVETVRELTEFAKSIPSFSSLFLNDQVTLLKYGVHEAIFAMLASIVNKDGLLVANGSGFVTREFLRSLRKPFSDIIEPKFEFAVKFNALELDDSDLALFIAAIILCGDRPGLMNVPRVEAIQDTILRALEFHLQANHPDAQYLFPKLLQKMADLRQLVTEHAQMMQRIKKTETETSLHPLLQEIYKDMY
Sequence of Retinoic acid receptor RXR-alpha (Homo sapiens) (P19793 whole entry, looked up): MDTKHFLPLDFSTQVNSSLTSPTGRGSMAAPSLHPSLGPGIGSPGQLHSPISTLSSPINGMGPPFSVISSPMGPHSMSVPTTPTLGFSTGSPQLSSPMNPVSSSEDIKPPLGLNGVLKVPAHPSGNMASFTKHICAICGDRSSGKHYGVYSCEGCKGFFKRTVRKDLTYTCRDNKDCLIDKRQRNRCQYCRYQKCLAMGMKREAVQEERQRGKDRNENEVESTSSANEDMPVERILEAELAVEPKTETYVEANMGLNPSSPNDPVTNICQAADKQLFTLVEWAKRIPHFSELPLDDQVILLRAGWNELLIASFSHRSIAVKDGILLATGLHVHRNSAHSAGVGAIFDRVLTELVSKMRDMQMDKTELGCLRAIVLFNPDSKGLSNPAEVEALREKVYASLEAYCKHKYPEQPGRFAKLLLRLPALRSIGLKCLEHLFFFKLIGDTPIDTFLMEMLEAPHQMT

As to `CC(C)CCCCCCc1ccc(O)cc1`, the Potency entry in [1], in experiment [3] and in [5] was “inactive” each time. In addition, the Potency in experiment [2] is 39.6 µM (active) and 43.6 µM (active); in experiment [4], 22.3 µM (active) and 49 µM (active); in experiment [6] it was 22.3 µM (active) and 43.6 µM (active); in experiment [7], 19.8 µM (active) and 30.9 µM (active); in experiment [8], 31.4 µM (active) and 38.9 µM (active); in [9] it was 39.6 µM (active) and 38.9 µM (active). Besides, the Potency in experiment [10] was 35.3 µM (active) and 54.9 µM (active); in experiment [11], 24.8 µM (active); in experiment [12], 2.48 µM (active); in [13] it was 25 µM (active) and 49 µM (active); in experiment [14], 5.59 µM (active) and 38.9 µM (active).

As for `NC12CC3CC(CC(C3)C1)C2`, the Potency entry in experiment [1], in [2], in experiment [3], in experiment [15], in experiment [4] and in experiment [5] was “inactive” throughout. Further, the Potency result in experiment [7], in experiment [10], in experiment [11], in experiment [12], in [13] and in experiment [17] was “inactive” each time. Moreover, the Potency result in [18] and in experiment [14] was “inactive” throughout. The compound was called inactive in experiment [16].

With `CCOc1ccc2c(c1)C(C)=CC(C)(C)N2`, the Potency entry in experiment [1], in [2], in experiment [15], in experiment [4], in [7] and in [9] was “inactive” in each case. The Potency result in [10], in experiment [11], in [12], in experiment [13] and in experiment [14] was “inactive” throughout.

For the compound `Oc1ccc(Cl)cc1Cc1cc(Cl)ccc1O`, the Potency entry in experiment [1], in experiment [19], in experiment [4], in experiment [5] and in [9] was “inactive” each time. For the same compound, the Potency is 25 µM (active) in [2]; 55.9 µM (active) and inactive in [3]; 49 µM (active) in experiment [15]; 11.2 µM (active) and 38.9 µM (active) in experiment [7]; 54.9 µM (active) and inactive in experiment [10]; 24.8 µM (active) in [11]. The Potency in experiment [13] is 55.9 µM (active); in experiment [14], 49.9 µM (active).

`CCN(CC)C(=S)SSC(=S)N(CC)CC`: the Potency was 123 nM (active) and 39.8 nM (active) and 150 nM (active) in experiment [2]; 87.1 nM (active) in [3]; 0.0915 µM (active) in experiment [15]; 222 nM (active) and 188 nM (active) in experiment [4]; 110 nM (active) and 39.8 nM (active) and 188 nM (active) in experiment [7]; 1 µM (active) and inactive in experiment [9]. Further, the Potency was 24.3 µM (active) and 176 nM (active) in experiment [11]; 344 nM (active) and 44.3 nM (active) and 188 nM (active) in experiment [12]; 199 nM (active) and 213 nM (active) in experiment [14]. Moreover, the Potency result in experiment [8] and in [10] was “inactive” each time.

In the case of `Cc1cccc2n[nH]nc12`, the Potency result in [1], in experiment [2], in experiment [3], in [15], in experiment [4] and in [5] was “inactive” each time. Besides, the Potency result in experiment [6], in experiment [7], in experiment [8], in experiment [9], in [10] and in experiment [11] was “inactive” throughout. Also, the Potency entry in experiment [12], in experiment [13], in experiment [17] and in experiment [14] was “inactive” each time.

Regarding `c1ccc2cc3c(ccc4ccccc43)cc2c1`, the Potency result in [2], in experiment [20], in [15], in experiment [19], in experiment [4] and in experiment [5] was “inactive” each time. The Potency result in experiment [6], in [7], in experiment [8], in [9], in [10] and in experiment [11] was “inactive” in each case. Further, the Potency result in experiment [12], in experiment [13], in experiment [17] and in [14] was “inactive” throughout.

The values above are taken from PubChem BioAssay (Tox21).
